Laboratory results from the supplement of paper PMC10849652.
Of roughly 7,900 targets only a part is listed; those with a hit were picked by preference. About 0.6% of all pairs of compound and target were hits.

Assays:
Assay in all cases: log2 fold change, soluble protein after heating vs DMSO (PISA); higher = thermal stabilisation; K562 cells, 10 uM, 30 min; active = over 0.2 and 3.5 SD of the protein, either way, in both replicates (recomputed)
[1] = compound: Cc1ccc(NC(=O)c2ccc(CN3CC[C@H](N(C)C)C3)c(C(F)(F)F)c2)cc1Nc1nccc(-c2cncnc2)n1 [bafetinib]
In short: (§1)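 Soluble protein was defined as the supernatant after 21,000xg for 90 min. It came from K562 cells at 2×10^6 cells/mL given 10 μM compound for 30 min, heated in aliquots for 3 min across 48°C-58°C, pooled, and extracted in PBS with 0.5% NP-40 at 4°C, and was quantified by TMTpro 16plex LC-MS/MS with equalised channel sums. Thermal stability against control samples, from duplicates, is reported as log2 fold change.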

[2] = compound: Cc1cccc(CC(=O)N2CCc3c2ccc(-c2cn(C)c4ncnc(N)c24)c3F)n1
In short: as §1

[3] = compound: Cc1cn(-c2cc(NC(=O)c3ccc(C)c(Nc4nccc(-c5cccnc5)n4)c3)cc(C(F)(F)F)c2)cn1 [nilotinib]
In short: as §1

[4] = compound: Cc1nc(Nc2n[nH]c3c2CN(C(=O)N[C@H](CN(C)C)c2ccccc2)C3(C)C)c2sccc2n1
In short: as §1

[5] = compound: Cc1nc(Nc2ncc(C(=O)Nc3c(C)cccc3Cl)s2)cc(N2CCN(CCO)CC2)n1 [dasatinib]
In short: as §1

[6] = compound: Cc1ncc(-c2ccnc(Nc3ccc(S(C)(=O)=O)cc3)n2)n1C(C)C
In short: as §1

[7] = compound: Cn1cc(-c2ccc3c(c2)CCN3C(=O)Cc2cccc(C(F)(F)F)c2)c2c(N)ncnc21
In short: as §1

[8] = compound: Cn1cc(-c2ccc3nnc(C(F)(F)c4ccc5ncccc5c4)n3n2)cn1
In short: as §1

[9] = compound: Cn1cncc1[C@@](N)(c1ccc(Cl)cc1)c1ccc2c(c1)c(-c1cccc(Cl)c1)cc(=O)n2C [tipifarnib]
In short: as §1

[10] = compound: FC(F)(F)c1ccc(/C=C/c2nc(COc3ccc(CCCCn4ccnn4)cc3)co2)cc1 [mubritinib]
In short: as §1

[11] = compound: NC(=O)Nc1cc(-c2cccc(F)c2)sc1C(=O)N[C@H]1CCCNC1
In short: as §1

[12] = compound: NC(=O)c1cnc(N[C@@H]2CCCC[C@@H]2N)nc1Nc1cccc(-n2nccn2)c1
In short: as §1

[13] = compound: NC1(c2ccc(-c3nc4ccn5c(=O)[nH]nc5c4cc3-c3ccccc3)cc2)CCC1
In short: as §1

[14] = compound: NCC(=O)Nc1ccc(-n2nc(C(F)(F)F)cc2-c2ccc3c(ccc4ccccc43)c2)cc1
In short: as §1

[15] = compound: Nc1ccccc1NC(=O)c1ccc(CNC(=O)OCc2cccnc2)cc1 [entinostat]
In short: as §1

[16] = compound: O=C(CCCCCCC(=O)Nc1ccccc1)NO [vorinostat]
In short: as §1

[17] = compound: O=C(CCCCCCNC(=O)c1cnc(N(c2ccccc2)c2ccccc2Cl)nc1)NO [citarinostat]
In short: as §1

[18] = compound: O=C(O)c1ccc2c(c1)nc(Nc1cccc(Cl)c1)c1ccncc12 [silmitasertib]
In short: as §1

[19] = compound: O=C1NC(=O)C(c2cnc3ccccn23)=C1c1cn2c3c(cc(F)cc13)CN(C(=O)N1CCCCC1)CC2
In short: as §1

[20] = compound: c1cc(OCCN2CCCCC2)cc(-c2n[nH]c3ccc(-c4nnc[nH]4)cc23)c1
In short: as §1

Measured: log2 fold change

SAMSN1 isoform 3 (UniProt Q9NSI8)
inactive: [1] -0.049 | [2] 0.04 | [3] -0.036 | [4] -0.169 | [5] -0.09 | [6] 0.02 | [7] 0.029 | [8] 0.037 | [9] -0.015 | [10] 0.048 | [11] -0.06 | [12] -0.067 | [13] -0.067 | [14] -0.028 | [15] 0.099 | [16] 0.009 | [17] 0.06 | [18] 0.063 | [19] -0.073 | [20] -0.025

SLC12A9 (UniProt Q9BXP2)
Chain of UniProt Q9BXP2 (Q9BXP2 whole entry, looked up): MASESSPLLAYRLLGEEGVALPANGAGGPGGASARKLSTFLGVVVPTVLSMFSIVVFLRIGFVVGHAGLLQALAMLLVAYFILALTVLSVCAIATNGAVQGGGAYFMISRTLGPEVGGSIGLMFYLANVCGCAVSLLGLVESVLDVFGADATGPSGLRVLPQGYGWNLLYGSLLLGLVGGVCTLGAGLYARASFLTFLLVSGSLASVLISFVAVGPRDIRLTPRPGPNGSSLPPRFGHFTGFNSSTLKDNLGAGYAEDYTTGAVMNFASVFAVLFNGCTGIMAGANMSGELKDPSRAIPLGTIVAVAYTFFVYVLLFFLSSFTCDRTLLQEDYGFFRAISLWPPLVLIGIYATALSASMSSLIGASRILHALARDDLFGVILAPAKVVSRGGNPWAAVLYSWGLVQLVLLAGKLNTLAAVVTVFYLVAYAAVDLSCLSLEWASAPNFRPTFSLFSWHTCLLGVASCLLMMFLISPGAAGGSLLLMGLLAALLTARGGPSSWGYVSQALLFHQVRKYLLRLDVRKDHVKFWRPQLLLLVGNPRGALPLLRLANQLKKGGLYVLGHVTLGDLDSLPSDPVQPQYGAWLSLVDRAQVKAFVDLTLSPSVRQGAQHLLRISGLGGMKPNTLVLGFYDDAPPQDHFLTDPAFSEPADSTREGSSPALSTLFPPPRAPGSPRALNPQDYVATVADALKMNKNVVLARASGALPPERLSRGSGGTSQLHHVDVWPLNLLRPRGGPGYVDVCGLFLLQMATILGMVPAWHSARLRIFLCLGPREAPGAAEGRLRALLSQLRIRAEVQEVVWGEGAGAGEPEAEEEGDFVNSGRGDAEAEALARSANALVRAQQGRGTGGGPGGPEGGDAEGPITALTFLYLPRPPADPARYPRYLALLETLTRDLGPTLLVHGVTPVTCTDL
inactive: [1] -0.088 | [2] 0.023 | [3] -0.069 | [4] 0.05 | [5] 0.057 | [6] -0.066 | [7] 0.008 | [8] -0.006 | [9] 0.025 | [10] 0.001 | [11] 0.05 | [12] -0.142 | [14] -0.03 | [15] 0.021 | [16] 0.027 | [17] 0.035 | [18] 0.017 | [19] -0.081 | [20] -0.062
active: [13] -0.313

SFXN5 (UniProt Q8TD22)
Chain of UniProt Q8TD22 (Q8TD22 whole entry, looked up): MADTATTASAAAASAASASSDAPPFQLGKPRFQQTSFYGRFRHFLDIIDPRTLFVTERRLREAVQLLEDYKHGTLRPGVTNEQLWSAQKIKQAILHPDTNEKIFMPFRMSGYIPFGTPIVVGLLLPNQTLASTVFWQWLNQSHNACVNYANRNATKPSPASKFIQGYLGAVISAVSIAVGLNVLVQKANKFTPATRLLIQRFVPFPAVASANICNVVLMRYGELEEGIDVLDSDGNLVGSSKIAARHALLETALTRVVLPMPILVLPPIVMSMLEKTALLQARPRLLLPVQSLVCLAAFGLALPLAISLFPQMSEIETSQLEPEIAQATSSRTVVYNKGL
inactive: [2] 0.017 | [3] -0.052 | [4] 0.049 | [5] 0.084 | [6] 0.134 | [7] 0.107 | [8] 0.093 | [9] 0.022 | [10] 0.041 | [11] -0.043 | [12] 0.042 | [13] -0.072 | [14] -0.095 | [15] -0.068 | [16] 0.019 | [17] -0.028 | [18] -0.003 | [19] 0.012 | [20] 0.072
active: [1] -0.3

RECQL (UniProt P46063)
inactive: [1] 0.005 | [2] -0.019 | [3] 0.025 | [4] 0.006 | [5] -0.043 | [6] -0.033 | [7] 0.055 | [8] -0.006 | [9] -0.034 | [10] 0.017 | [11] 0.034 | [12] -0.076 | [13] -0.047 | [14] -0.033 | [15] 0.001 | [16] 0.045 | [17] 0.092 | [18] -0.028 | [19] -0.019 | [20] -0.03

SCPEP1 (UniProt Q9HB40)
Chain of UniProt Q9HB40 (Q9HB40 whole entry, looked up): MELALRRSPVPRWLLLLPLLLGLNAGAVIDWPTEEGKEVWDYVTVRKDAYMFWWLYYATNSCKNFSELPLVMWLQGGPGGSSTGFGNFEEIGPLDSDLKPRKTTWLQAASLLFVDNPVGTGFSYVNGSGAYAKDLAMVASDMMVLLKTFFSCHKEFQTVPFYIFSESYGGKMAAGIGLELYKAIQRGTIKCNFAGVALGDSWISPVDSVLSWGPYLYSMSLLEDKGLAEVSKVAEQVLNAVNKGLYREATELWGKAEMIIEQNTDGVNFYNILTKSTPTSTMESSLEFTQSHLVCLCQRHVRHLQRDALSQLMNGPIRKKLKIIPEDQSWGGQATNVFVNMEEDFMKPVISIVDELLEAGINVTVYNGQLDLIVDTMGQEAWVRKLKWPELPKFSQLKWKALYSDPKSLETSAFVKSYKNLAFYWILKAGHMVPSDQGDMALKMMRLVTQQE
inactive: [2] -0.013 | [3] 0.028 | [4] -0.006 | [5] -0.007 | [6] -0.004 | [7] 0.023 | [8] 0.034 | [9] 0.026 | [10] 0.04 | [11] 0.036 | [12] 0.001 | [14] 0.008 | [15] 0.023 | [16] -0.037 | [17] -0.043 | [18] 0.003 | [19] 0.024 | [20] 0.022
active: [1] -0.499 | [13] -0.314

SERPINA7 (UniProt P05543)
inactive: [1] -0.191 | [2] -0.152 | [3] 0.05 | [4] 0.115 | [5] 0.098 | [6] 0.392 | [7] 0.238 | [8] 0.001 | [9] 0.104 | [10] -0.247 | [11] -0.062 | [12] 0.132 | [13] 0.234 | [14] -0.075 | [15] -0.084 | [16] -0.164 | [17] -0.011 | [18] 0.091 | [19] 0.089 | [20] 0.367

RBM27 (UniProt Q9P2N5)
Chain of UniProt Q9P2N5 (Q9P2N5 whole entry, looked up): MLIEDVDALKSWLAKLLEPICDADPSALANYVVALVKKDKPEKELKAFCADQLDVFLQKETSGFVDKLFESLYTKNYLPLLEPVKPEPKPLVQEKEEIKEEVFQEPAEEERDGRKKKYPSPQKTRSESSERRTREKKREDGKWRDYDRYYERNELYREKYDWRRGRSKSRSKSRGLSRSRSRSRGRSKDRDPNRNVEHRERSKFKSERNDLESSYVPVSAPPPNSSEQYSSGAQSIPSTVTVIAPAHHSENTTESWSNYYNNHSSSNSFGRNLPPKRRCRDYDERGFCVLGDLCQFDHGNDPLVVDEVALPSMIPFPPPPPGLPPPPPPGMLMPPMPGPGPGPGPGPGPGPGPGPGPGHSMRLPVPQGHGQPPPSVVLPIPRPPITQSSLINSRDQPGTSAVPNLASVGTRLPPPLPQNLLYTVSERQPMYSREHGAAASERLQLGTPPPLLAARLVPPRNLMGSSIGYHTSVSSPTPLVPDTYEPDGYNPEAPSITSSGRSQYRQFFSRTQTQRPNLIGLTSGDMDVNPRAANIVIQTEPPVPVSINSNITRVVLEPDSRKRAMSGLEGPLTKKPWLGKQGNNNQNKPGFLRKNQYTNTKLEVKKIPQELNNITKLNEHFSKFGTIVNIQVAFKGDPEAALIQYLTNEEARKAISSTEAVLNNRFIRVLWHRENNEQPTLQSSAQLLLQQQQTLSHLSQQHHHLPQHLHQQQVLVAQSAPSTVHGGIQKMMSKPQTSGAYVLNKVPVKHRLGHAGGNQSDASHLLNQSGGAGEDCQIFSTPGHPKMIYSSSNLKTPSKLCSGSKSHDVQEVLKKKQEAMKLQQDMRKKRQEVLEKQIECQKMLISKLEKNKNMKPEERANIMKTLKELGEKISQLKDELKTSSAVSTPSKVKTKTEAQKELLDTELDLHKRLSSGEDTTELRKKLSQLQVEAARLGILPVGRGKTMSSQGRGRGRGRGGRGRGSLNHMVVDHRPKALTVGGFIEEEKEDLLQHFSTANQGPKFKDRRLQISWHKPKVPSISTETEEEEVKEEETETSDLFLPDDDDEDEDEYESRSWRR
active: [4] -0.91
inactive: [1] 0.007 | [2] 0.078 | [3] 0.019 | [5] -0.07 | [6] -0.07 | [7] 0.053 | [8] 0.041 | [9] -0.005 | [10] 0.023 | [11] -0.151 | [12] -0.015 | [13] -0.058 | [14] -0.042 | [15] 0.044 | [16] 0.125 | [17] 0.04 | [18] -0.078 | [19] -0.056 | [20] -0.064

RTN4IP1 (UniProt Q8WWV3)
Chain of UniProt Q8WWV3 (Q8WWV3 whole entry, looked up): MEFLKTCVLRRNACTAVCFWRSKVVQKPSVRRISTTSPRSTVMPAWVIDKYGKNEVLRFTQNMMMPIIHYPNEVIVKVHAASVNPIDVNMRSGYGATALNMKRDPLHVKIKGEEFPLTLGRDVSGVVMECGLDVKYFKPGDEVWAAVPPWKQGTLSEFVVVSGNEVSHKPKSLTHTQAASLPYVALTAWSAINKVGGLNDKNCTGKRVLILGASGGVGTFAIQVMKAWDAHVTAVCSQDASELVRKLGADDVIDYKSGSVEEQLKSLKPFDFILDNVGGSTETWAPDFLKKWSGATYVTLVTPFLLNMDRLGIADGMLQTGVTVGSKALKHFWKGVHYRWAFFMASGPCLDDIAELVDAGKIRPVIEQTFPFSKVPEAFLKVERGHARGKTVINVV
inactive: [1] -0.178 | [2] -0.07 | [3] 0.171 | [4] -0.194 | [5] 0.189 | [6] -0.008 | [7] 0.121 | [8] 0.168 | [9] 0.041 | [10] 0.122 | [11] -0.057 | [12] -0.218 | [13] -0.085 | [14] -0.024 | [15] 0.009 | [16] 0.111 | [17] 0.316 | [18] 0.069 | [19] 0.079 | [20] -0.198

SCD (UniProt O00767)
Chain of UniProt O00767 (O00767 whole entry, looked up): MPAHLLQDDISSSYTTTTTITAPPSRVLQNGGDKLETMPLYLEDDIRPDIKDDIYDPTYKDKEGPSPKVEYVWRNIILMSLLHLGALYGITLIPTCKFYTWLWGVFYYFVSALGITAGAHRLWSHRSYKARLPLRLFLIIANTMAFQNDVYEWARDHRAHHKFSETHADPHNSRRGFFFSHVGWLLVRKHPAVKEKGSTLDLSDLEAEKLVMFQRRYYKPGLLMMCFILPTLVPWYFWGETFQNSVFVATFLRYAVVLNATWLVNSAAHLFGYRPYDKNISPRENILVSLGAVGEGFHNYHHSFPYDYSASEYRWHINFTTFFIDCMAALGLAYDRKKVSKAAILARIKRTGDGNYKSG
active: [16] -0.382 | [17] -0.403
inactive: [1] -0.153 | [2] 0.109 | [3] -0.063 | [4] -0.007 | [5] -0.026 | [6] -0.019 | [7] 0.013 | [8] 0.034 | [9] 0.075 | [10] 0.019 | [11] -0.064 | [12] -0.151 | [13] -0.071 | [14] -0.054 | [15] -0.043 | [18] 0.083 | [19] 0.051 | [20] -0.005

RBM39 (UniProt Q14498)
Chain of UniProt Q14498 (Q14498 whole entry, looked up): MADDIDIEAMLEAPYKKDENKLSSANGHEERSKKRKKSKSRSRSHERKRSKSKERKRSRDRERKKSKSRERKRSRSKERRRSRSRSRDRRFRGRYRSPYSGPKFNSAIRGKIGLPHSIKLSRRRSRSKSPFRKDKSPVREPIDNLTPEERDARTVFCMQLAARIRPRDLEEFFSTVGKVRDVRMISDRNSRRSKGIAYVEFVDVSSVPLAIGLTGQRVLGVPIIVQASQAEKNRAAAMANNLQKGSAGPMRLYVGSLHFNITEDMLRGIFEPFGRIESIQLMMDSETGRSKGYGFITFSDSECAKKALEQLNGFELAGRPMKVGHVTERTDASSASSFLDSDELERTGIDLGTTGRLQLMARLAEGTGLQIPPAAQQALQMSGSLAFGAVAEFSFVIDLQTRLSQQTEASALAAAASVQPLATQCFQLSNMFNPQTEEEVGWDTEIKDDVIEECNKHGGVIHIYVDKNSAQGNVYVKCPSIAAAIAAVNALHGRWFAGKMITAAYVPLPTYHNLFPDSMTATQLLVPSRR
active: [4] -1.03
inactive: [1] 0.046 | [2] 0.082 | [3] -0.027 | [5] -0.1 | [6] 0.055 | [7] -0.041 | [8] -0.012 | [9] -0.03 | [10] -0.043 | [11] -0.141 | [12] -0.079 | [13] 0.023 | [14] -0.152 | [15] 0.02 | [16] 0.062 | [17] 0.105 | [18] -0.083 | [19] 0.049 | [20] -0.144

RRP9 (UniProt O43818)
inactive: [1] -0.02 | [2] -0.103 | [3] 0.046 | [4] -0.042 | [5] 0.106 | [6] -0.107 | [7] -0.062 | [8] -0.102 | [9] 0.074 | [10] -0.046 | [11] 0 | [12] 0.053 | [13] 0.14 | [14] 0.08 | [15] -0.002 | [16] -0.035 | [17] 0.003 | [18] 0.069 | [19] 0.112 | [20] -0.073

RPS21 (UniProt P63220)
inactive: [1] 0.087 | [2] -0.057 | [3] 0.011 | [4] 0.072 | [5] 0.1 | [6] -0.012 | [7] -0.009 | [8] -0.004 | [9] 0.017 | [10] 0.002 | [11] 0.022 | [12] 0.018 | [13] 0.114 | [14] -0.012 | [15] -0.061 | [16] -0.059 | [17] 0.002 | [18] 0.008 | [19] 0.045 | [20] -0.015

RAB8B (UniProt Q92930)
Chain of UniProt Q92930 (Q92930 whole entry, looked up): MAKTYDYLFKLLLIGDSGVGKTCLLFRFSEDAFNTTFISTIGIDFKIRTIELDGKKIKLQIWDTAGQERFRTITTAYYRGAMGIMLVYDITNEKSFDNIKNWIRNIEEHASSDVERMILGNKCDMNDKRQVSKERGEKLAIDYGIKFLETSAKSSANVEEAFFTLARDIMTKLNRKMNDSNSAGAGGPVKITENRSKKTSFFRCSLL
inactive: [1] -0.008 | [2] 0.085 | [3] 0.059 | [4] -0.036 | [5] 0.015 | [6] -0.043 | [7] 0.031 | [8] -0.016 | [9] -0.088 | [10] -0.062 | [11] 0.203 | [12] 0.017 | [13] -0.053 | [14] 0.2 | [15] 0.116 | [16] 0.073 | [17] 0.03 | [18] -0.049 | [19] -0.013 | [20] 0.093

RPS6KA1 isoform 2 (UniProt Q15418)
Chain of UniProt Q15418 (Q15418 whole entry, looked up): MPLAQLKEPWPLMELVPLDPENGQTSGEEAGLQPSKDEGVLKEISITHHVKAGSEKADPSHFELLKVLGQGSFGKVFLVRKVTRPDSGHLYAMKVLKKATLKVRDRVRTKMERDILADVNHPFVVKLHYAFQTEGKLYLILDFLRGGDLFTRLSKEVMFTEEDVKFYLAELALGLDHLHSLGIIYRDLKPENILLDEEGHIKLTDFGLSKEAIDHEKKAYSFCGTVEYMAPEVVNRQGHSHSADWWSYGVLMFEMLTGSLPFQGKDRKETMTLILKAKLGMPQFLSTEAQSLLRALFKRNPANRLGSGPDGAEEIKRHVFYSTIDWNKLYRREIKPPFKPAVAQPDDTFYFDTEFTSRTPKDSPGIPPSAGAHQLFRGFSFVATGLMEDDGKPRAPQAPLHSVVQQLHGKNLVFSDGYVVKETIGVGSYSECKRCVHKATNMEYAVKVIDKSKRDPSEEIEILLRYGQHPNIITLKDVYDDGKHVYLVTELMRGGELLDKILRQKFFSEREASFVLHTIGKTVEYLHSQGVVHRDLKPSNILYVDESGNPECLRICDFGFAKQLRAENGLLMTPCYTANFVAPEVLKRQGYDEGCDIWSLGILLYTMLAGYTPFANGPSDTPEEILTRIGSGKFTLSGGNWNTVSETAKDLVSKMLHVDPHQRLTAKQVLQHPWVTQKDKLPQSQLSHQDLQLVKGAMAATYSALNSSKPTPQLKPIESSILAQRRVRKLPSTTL
active: [4] -0.569
inactive: [1] -0.051 | [2] 0.081 | [3] -0.002 | [5] -0.281 | [6] -0.044 | [7] -0.019 | [8] 0 | [9] -0.056 | [10] 0.041 | [11] -0.131 | [12] -0.242 | [13] -0.205 | [14] -0.096 | [15] 0.06 | [16] 0.109 | [17] 0.058 | [18] -0.08 | [19] -0.099 | [20] -0.32

RARS2 (UniProt Q5T160)
inactive: [1] -0.148 | [2] 0.104 | [3] -0.039 | [4] 0.019 | [5] -0.023 | [6] -0.006 | [7] 0.061 | [8] 0.012 | [9] -0.008 | [10] 0.075 | [11] 0.042 | [12] -0.035 | [13] -0.182 | [14] -0.043 | [15] 0.03 | [16] 0.029 | [17] 0.048 | [18] 0.006 | [19] -0.022 | [20] -0.053
